Screens (PubChem)
Mtb betalactam – beta-lactam sensitization of Mtb H37Rv; 330,000 tested, 0.27% active; AID 434955; M. tuberculosis H37Rv growth with meropenem, percent inhibition; inhibition, % at 25 µM; call rule not given here;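 note: growth measured after seven days incubation then overnight dye step; 0% = bacteria only wells and 100% = bacteria with antibiotic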
RecA splice inh – Mtb RecA intein splicing inhibition. P9WHJ3. AID 2221. 290,000 tested, 0.75% active. inhibition, % (test concentration not listed). cell-free RecA intein splicing, fluorescence; in the data active = inhibition above about 30%; inconclusive = no clear call, values can overlap the other calls;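 note: 0% = vehicle wells and 100% = reference inhibitor control wells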
Target sequence (P9WHJ3 whole entry, looked up, canonical isoform): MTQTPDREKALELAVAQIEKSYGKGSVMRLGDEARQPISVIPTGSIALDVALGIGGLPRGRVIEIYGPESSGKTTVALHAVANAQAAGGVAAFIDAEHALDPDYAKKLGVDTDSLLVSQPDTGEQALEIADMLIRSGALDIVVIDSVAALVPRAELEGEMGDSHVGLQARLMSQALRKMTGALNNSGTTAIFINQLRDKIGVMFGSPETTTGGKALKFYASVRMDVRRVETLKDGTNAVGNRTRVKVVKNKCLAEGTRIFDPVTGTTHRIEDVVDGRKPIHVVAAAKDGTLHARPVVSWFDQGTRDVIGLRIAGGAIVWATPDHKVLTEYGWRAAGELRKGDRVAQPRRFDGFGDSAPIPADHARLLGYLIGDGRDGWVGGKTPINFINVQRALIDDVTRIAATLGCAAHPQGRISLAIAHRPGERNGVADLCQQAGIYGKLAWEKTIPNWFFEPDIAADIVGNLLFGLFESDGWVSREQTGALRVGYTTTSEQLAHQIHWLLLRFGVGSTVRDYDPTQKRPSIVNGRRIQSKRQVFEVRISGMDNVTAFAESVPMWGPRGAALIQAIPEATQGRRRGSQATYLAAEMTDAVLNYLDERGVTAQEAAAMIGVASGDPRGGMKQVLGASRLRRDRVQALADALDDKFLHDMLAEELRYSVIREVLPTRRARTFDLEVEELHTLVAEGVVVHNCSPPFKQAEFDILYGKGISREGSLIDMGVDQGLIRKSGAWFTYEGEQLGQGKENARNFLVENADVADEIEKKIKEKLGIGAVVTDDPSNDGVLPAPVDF
Rv3671c inh – inhibits the M. tuberculosis serine protease Rv3671c; P9WHR9; AID 2606; inhibition, % at 5.96 µM; 320,000 tested, 0.048% active; in the data active = inhibition above about 38%;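 note: extracellular domain of Rv3671c used as enzyme; 0% = enzyme with DMSO and 100% = no enzyme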
Mtb UGM inh – Mtb UDP-galactopyranose mutase inhibition | P9WIQ1 | purified UGM, fluorescence polarization probe displacement | inhibition, % at 10 µM | 320,000 tested, 0.06% active | AID 504406; in the data active = inhibition above about 10%, passing the limit was not always enough; inconclusive = no clear call, values can overlap the other calls
CCHF vOTU inh-1 – CCHFV vOTU protease inhibition; inhibition, % at 11.5 µM; Pep-AMC fluorescence; 370,000 tested, 0.55% active; note: 0% = vehicle wells with enzyme and 100% = no enzyme wells
CCHF vOTU inh-2 – confirmation of CCHF virus vOTU protease inhibitors. inhibition, % at 11.5 µM. shares compounds with CCHF vOTU inh-1. 1,900 tested, 17% active. Recombinant CCHFV vOTU, Pep-AMC fluorescence
* hit, by the source's call; ? = inconclusive; nt = not tested or not shown. Only some compounds are listed: those with a hit (about 1.2% of all), similar ones and a draw of the others. Cut-off read from the data, not from the text of the source, unless noted: active = inhibition above about 30%; inactive = the rest.

SMILES	Mtb betalactam	RecA splice inh	Rv3671c inh	Mtb UGM inh	CCHF vOTU inh-1	CCHF vOTU inh-2
O=[N+]([O-])c1cccc2ccc(/C=C/c3ccc(Cl)cc3)nc12	25.6	-14.3	-9.8	1.8	-11.7	nt
Cc1cc(C)cc(C(=O)OCCCN(C)C2CN(Cc3cn(Cc4ccccc4C(F)(F)F)nn3)S(=O)(=O)C2)c1 (stereo unspecified)	nt	nt	nt	nt	17.0	nt
COc1ccc(/C=N/N=C2/NC(=O)C(CC(=O)O)S2)cc1OCc1ccc(Cl)cc1 (stereo unspecified)	2.7	-9.5	2.6	2.0	30.9*	-0.8
CCC(=O)OCCNc1cc(Sc2nc3ccccc3[nH]2)c2nonc2c1[N+](=O)[O-]	99.6	nt	-14.0	4.5	18.4	nt
Cc1ccc(NC(=S)NNC(=O)CSc2nnc(SCc3cccc4ccccc34)s2)cc1	nt	nt	nt	nt	9.1	nt
CCCCCCCCN1C(=O)[C@@H](CC(=O)NCC2CCCCC2)C[C@@]2(C(=O)OC)C1=C[C@H](COCc1ccccc1)O[C@@H]2C	nt	nt	nt	nt	31.1*	-0.1
Cc1cccc(C)c1NC(=O)C1(C)CSCC(=O)N1CCOc1ccccc1 (stereo unspecified)	nt	nt	nt	nt	30.6*	3.9
O=C(Cn1ncc2c3ccccc3n(Cc3ccc(F)cc3)c2c1=O)N1CCC2(CC1)OCCO2	2.7	-1.0	-5.1	0.6	nt	nt
COC(=O)[C@]12C[C@H](CC(=O)NCCC(C)C)C(=O)N(Cc3ccc4c(c3)OCO4)C1=C[C@H](C(C)(C)C)O[C@@H]2C	nt	nt	nt	nt	31.8*	-2.7
Cc1ccccc1NC(=O)Cc1nc(COC(=O)c2cc([N+](=O)[O-])ccc2NCCO)cs1	4.0	-0.6	-5.2	-1.5	30.2*	-2.9
C=CCN1C(=O)[C@H](CC(=O)NCC2CCCCC2)[C@@]2(C(=O)OCC)CCCC=C12	nt	nt	nt	nt	11.1	nt
COc1ccc(NC(=O)CN(C)CC(=O)NC(=O)NC2CCCCC2)cc1	-4.2	nt	-1.1	0.5	38.0*	-17.6
CCCCCCCCN1C(=O)[C@@H](CC(=O)NCCC(C)C)C[C@@]2(C(=O)OC)C1=C[C@H](COCc1ccccc1)O[C@@H]2C	nt	nt	nt	nt	30.3*	10.0
O=C(O)CCN1C(=O)/C(=C\c2cccc(OCC(=O)Nc3ccc(Cl)cc3)c2)SC1=S	-3.9	13.4	-22.6	-1.5	12.4	nt
O=C(Nc1ccccc1)OCCN1C(=O)CCC12CCC(c1ccccc1)CC2 (stereo unspecified)	nt	nt	nt	nt	5.2	nt
CN=C(Nc1ccc(Cl)cc1)c1ccc(C(F)(F)F)cc1	-5.6	-1.5	-4.5	0.2	35.8*	-4.7
C[C@@H]1CCCN1c1cccc2c1S(=O)(=O)N(C1CC1)CCCO2	nt	nt	nt	nt	2.9	nt
O=C1C(Cc2ccccc2)Nc2ncnc(N3CCc4ccccc4C3)c2N1Cc1ccccc1 (stereo unspecified)	2.0	nt	-10.0	0.6	nt	nt
COc1ccccc1C(=O)NC(=S)Nc1ccccc1N1CCCC1	?	nt	-63.3	2.1	40.5*	11.2
CCSc1nc(=S)cc(C)[nH]1	6.7	0.1	-6.5	0.9	31.3*	-25.3
CN(CCO)c1cccc2c1S(=O)(=O)N(Cc1cn(Cc3ccccc3C(F)(F)F)nn1)Cc1ccccc1O2	nt	nt	nt	nt	7.0	nt
Cc1cccc(S(=O)(=O)Nc2cccc3c2C(=O)c2ccccc2-3)c1	-1.0	-1.1	-9.5	4.0	16.1	nt
O=C1NN(c2ccccc2)C(=O)/C1=C/c1ccc(-c2ccc(C(=O)O)cc2)o1	3.2	-7.9	-0.7	0.5	-3.0	nt
CCOC(=O)CC[C@H]1CC[C@]2(CCCN(S(=O)(=O)C3CCCCC3)C2)O1	nt	nt	nt	nt	2.3	nt
CC(C)(C)OC(=O)NCc1cc(F)ccc1/C=C/S(=O)(=O)NCc1ccccc1	nt	nt	nt	nt	11.3	nt
SMILES	Mtb betalactam	RecA splice inh	Rv3671c inh	Mtb UGM inh	CCHF vOTU inh-1	CCHF vOTU inh-2
O=C(COC(=O)c1cc2ccccc2cc1O)Nc1ccccc1F	64.3	nt	3.3	4.8	30.9*	-23.6
CC1CCN(c2ccc(C(=O)O)cc2NS(=O)(=O)c2ccc(C(C)(C)C)cc2)CC1	nt	nt	nt	nt	29.4	nt
CC(CCN1CCC(C(O)(c2ccccc2)c2ccccc2)CC1)Oc1cccc(Cl)c1 (stereo unspecified)	nt	nt	nt	nt	6.8	nt
O=C1SCCN1N=Cc1ccc([N+](=O)[O-])o1	nt	nt	nt	nt	32.3*	-0.9
NC(=O)c1ncn([C@@H]2O[C@H](C(=O)N[C@H](Cc3c[nH]c4ccccc34)C(=O)N3CCN(C(=O)C4CC4)CC3)[C@@H](O)[C@H]2O)n1	nt	nt	nt	nt	3.8	nt
O=C(CCNC(=O)c1ccc(Br)cc1)NC1CCCCCC1	2.4	nt	-1.7	1.4	36.7*	-3.4
C[C@@H]1CN(C(=O)OC(C)(C)C)CCN1c1ccc(N2CC[C@H](O)C2)c(C#N)c1	nt	nt	nt	nt	48.2*	-15.5
N#C/C(=N\Nc1cccc(Cl)c1)C(=O)c1ccccc1	-2.3	-1.2	-1.2	-0.4	34.9*	-2.7
COc1cccc(CNC(=O)CSCc2cnn(-c3ccccc3)c2-n2cccc2)c1	-4.8	10.6	-0.8	0.6	36.4*	7.0
COc1ccc(-n2cc(COC(=O)NCCc3c[nH]c4ccccc34)nn2)cc1	nt	nt	nt	nt	0.4	nt
CCN(CC(=O)NCc1cccs1)C(=O)CCCOc1ccc(C(C)(C)C)cc1	1.9	nt	-5.1	3.2	30.7*	-2.9
CC#CC[N+](C)(C)CCCCCCCC	-17.0	0.6	2.7	0.4	0.1	nt
CC(C)c1[nH]nc2c1C(c1cccc(C(F)(F)F)c1)N(c1ccccc1)C2=O (stereo unspecified)	nt	nt	nt	nt	34.4*	3.0
C/C(=N\NC(=O)c1cc(O)ccc1O)c1cccc(NC(=O)c2cccc(Cl)c2)c1	-8.9	-6.1	11.4	-1.7	31.7*	-2.9
COc1cc(OC)c([N+](=O)[O-])cc1/C=N/NC(=O)c1ccncc1	98.5	-1.9	-6.7	0.1	34.1*	4.8
O=C(Nc1nc(-c2ccncc2)cs1)c1ccc(S(=O)(=O)N2CCOCC2)cc1	-6.8	-4.8	-8.4	-3.3	39.1*	-6.8
N#C/C(=N\Nc1ccccc1Cl)C(=O)c1ccccc1	-9.6	0.8	-5.9	-1.9	-3.9	nt
C[C@@H](/C=C/C(=O)OC(C)(C)C)Sc1ccc(C(C)(C)C)cc1	nt	nt	nt	nt	3.7	nt
COC(=O)C1=C(C)N(Cc2ccccc2)C(=NCc2cccc(C(F)(F)F)c2)N[C@H]1c1cccc(F)c1	0.4	11.9	-6.8	-1.1	31.4*	10.3
CC(C)C1NC2(C(=O)c3ccccc3C2=O)C2C(=O)N(c3ccc(F)cc3)C(=O)C12 (stereo unspecified)	2.3	-1.0	-12.1	0.7	52.0*	-21.6
CC(=O)c1c(C)[nH]c(C(=O)OCC(=O)NNC(=O)c2ccc([N+](=O)[O-])cc2)c1C	23.3	nt	2.1	-1.0	35.3*	-11.6
CC1CN(N=Cc2ccc([N+](=O)[O-])o2)C(=N)O1 (stereo unspecified)	nt	nt	nt	nt	18.0	nt
O=S(=O)(Nc1ccc(-c2csc(-c3ccccc3)n2)cc1)c1ccc(F)cc1	4.1	-2.8	-164.9	2.4	11.8	nt
CCCCOCCCNC(=O)C[C@H]1C[C@@]2(C(=O)OC)C(=C[C@H](C(C)(C)C)O[C@@H]2C)N(Cc2ccc(Cl)cc2Cl)C1=O	nt	nt	nt	nt	38.7*	7.2
COC(=O)CC1OCC=C2CN3CCC45C6=CC(=O)C(=O)C([N+](=O)[O-])=C6NC4C1C2CC35 (stereo unspecified)	nt	nt	nt	nt	63.9*	23.3
CCCCCCCCN1C(=O)[C@@H](CC(=O)N2CCN(C(=O)C3CC3)CC2)C[C@@]2(C(=O)OC)C1=C[C@H](C(C)(C)C)O[C@@H]2C	nt	nt	nt	nt	37.7*	28.6
O=C(NCc1ccccc1)c1nc2c(nnn2Cc2cccc(Cl)c2)c(=O)[nH]1	-8.0	6.5	-7.0	1.0	44.6*	7.4
